# Measurements from article PMC7862700, “An all-to-all approach to the identification of sequence-specific readers for epigenetic DNA modifications on cytosine”.
# Experiments:
# Experiment in all cases: DAPPL (digital affinity profiling via proximity ligation, sequencing); 10 mM Tris-HCl pH 7.5, 50 mM NaCl, 1 mM DTT, 4% glycerol, room temperature, 30 min; GST-TFs on glutathione beads, 16-mer random dsDNA library, 0.1% formaldehyde crosslink after washing; high values mean tight binding
# FLI1 = biological target: T1, FLI1 (Homo sapiens, UniProt Q01543 1-452); conditions: protein: recombinant; tags: N-terminal GST; dsDNA, one strand shown
# T1 sequence: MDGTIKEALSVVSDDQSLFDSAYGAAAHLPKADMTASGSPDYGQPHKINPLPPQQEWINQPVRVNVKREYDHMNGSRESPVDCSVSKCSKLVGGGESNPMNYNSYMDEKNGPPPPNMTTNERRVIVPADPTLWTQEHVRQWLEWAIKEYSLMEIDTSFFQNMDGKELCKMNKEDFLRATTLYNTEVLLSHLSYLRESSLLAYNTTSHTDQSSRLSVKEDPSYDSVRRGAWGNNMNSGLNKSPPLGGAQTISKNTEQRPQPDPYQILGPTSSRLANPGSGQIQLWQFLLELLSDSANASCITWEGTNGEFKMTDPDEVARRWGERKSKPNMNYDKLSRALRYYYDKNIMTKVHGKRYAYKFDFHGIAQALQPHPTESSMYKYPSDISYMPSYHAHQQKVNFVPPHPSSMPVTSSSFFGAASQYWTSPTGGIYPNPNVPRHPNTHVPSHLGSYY
# In short: (§1)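 The binding signal reported is, for every hexamer, its read frequency for a factor over its read frequency for the tag-only sample. Reads came from pools of yeast-expressed, GST-fused human transcription factors on glutathione beads, barcoded with DNA and mixed with that sample, which were incubated with 200 nmole of a random double-stranded 16-mer DNA library in Tris/NaCl/DTT/glycerol buffer at room temperature for 30 min. After washing, the pools were crosslinked with 0.1% formaldehyde, proximity-ligated with BsaI/T4 ligase for 1 h at 37 °C, PCR-amplified and sequenced on an Illumina NextSeq500.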
# ELK1 = biological target: T2, ELK1 (Homo sapiens, UniProt P19419 1-428); conditions: protein: recombinant; tags: N-terminal GST; dsDNA, one strand shown
# T2 sequence: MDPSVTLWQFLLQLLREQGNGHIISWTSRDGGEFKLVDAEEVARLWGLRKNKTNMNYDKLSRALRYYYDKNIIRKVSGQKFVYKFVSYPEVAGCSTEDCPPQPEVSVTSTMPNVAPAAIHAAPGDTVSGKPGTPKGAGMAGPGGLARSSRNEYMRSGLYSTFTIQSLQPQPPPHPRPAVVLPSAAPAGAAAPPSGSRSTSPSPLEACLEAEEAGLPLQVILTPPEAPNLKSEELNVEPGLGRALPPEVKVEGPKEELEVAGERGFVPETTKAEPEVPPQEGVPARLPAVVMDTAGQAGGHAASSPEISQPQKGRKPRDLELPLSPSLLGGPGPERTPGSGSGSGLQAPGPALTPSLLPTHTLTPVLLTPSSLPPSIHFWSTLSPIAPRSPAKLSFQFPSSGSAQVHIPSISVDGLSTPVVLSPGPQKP
# In short: as §1
# GABPA = biological target: T3, GABPA (Homo sapiens, UniProt Q06546 1-454); conditions: protein: recombinant; tags: N-terminal GST; dsDNA, one strand shown
# T3 sequence: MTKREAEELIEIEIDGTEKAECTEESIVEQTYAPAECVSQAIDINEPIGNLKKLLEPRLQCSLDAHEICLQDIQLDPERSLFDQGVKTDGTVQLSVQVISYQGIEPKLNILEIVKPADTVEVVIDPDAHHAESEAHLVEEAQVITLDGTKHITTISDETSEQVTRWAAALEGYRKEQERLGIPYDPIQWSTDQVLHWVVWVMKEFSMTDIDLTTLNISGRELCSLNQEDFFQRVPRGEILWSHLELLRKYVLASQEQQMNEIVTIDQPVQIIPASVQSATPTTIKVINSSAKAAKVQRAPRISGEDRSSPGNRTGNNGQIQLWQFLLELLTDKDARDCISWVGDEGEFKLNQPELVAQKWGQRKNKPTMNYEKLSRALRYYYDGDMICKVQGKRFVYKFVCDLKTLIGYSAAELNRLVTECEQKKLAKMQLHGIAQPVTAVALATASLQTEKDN
# In short: as §1
# ERG = biological target: T4, ERG (Homo sapiens, UniProt P11308 1-479); conditions: protein: recombinant; tags: N-terminal GST; dsDNA, one strand shown
# T4 sequence: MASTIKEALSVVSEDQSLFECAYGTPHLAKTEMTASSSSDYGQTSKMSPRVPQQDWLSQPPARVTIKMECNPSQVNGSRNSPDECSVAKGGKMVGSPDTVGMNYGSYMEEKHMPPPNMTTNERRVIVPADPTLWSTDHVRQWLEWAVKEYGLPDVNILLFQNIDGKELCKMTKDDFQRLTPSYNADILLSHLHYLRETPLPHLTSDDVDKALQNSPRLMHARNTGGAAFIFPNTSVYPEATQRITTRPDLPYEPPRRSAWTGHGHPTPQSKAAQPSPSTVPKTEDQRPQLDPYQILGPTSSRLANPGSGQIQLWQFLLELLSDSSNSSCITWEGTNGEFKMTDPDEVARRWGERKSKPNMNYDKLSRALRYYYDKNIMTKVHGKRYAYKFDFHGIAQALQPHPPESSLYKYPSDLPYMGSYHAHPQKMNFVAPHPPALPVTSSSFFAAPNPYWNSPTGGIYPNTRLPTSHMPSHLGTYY
# In short: as §1
# ELF1 = ELF1 (Homo sapiens, UniProt P32519 1-619); conditions: protein: recombinant; tags: N-terminal GST; dsDNA, one strand shown
# In short: as §1
# EHF = biological target: T5, EHF (Homo sapiens, UniProt Q9NZC4 1-300); conditions: protein: recombinant; tags: N-terminal GST; dsDNA, one strand shown
# T5 sequence: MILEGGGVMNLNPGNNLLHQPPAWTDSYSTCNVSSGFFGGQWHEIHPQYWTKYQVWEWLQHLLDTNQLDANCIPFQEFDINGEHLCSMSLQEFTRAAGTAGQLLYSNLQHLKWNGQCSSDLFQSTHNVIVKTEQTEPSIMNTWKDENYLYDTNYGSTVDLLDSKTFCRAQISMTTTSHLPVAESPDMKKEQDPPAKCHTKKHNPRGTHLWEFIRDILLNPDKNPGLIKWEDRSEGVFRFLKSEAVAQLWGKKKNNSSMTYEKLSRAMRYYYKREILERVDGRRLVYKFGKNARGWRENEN
# In short: as §1
# SPI1 = SPI1 (Homo sapiens, UniProt P17947 1-270); conditions: protein: recombinant; tags: N-terminal GST; dsDNA, one strand shown
# In short: as §1
# SPIB = SPIB (Homo sapiens, UniProt Q01892 1-262); conditions: protein: recombinant; tags: N-terminal GST; dsDNA, one strand shown
# In short: as §1
# ELK3 = biological target: T6, ELK3 (Homo sapiens, UniProt P41970 1-407); conditions: protein: recombinant; tags: N-terminal GST; dsDNA, one strand shown
# T6 sequence: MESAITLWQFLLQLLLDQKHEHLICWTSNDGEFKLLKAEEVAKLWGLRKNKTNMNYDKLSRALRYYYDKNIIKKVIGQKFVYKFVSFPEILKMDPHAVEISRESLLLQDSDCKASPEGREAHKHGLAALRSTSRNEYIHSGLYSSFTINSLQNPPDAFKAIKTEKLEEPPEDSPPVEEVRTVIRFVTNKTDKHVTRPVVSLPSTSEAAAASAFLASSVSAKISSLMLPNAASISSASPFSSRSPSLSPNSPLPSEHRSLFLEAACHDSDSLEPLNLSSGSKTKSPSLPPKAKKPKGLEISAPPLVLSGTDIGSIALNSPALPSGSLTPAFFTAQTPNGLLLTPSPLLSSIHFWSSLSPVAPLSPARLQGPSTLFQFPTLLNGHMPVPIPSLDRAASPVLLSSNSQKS
# In short: as §1
# FEV = biological target: T7, FEV (Homo sapiens, UniProt Q99581 1-238); conditions: protein: recombinant; tags: N-terminal GST; dsDNA, one strand shown
# T7 sequence: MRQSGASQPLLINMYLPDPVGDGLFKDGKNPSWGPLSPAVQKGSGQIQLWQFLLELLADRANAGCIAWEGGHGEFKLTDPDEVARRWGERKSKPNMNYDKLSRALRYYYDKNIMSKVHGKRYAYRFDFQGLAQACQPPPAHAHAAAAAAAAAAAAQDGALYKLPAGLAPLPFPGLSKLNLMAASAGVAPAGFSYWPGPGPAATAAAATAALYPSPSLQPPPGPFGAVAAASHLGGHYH
# In short: as §1
# ETV5 = ETV5 (Homo sapiens, UniProt P41161 1-510); conditions: protein: recombinant; tags: N-terminal GST; dsDNA, one strand shown
# In short: as §1
# HSF1 = HSF1 (Homo sapiens, UniProt Q00613 1-529); conditions: protein: recombinant; tags: N-terminal GST; chain copies: 3; dsDNA, one strand shown
# In short: as §1
# SPIC = biological target: T8, SPIC (Homo sapiens, UniProt Q8N5J4 1-248); conditions: protein: recombinant; tags: N-terminal GST; dsDNA, one strand shown
# T8 sequence: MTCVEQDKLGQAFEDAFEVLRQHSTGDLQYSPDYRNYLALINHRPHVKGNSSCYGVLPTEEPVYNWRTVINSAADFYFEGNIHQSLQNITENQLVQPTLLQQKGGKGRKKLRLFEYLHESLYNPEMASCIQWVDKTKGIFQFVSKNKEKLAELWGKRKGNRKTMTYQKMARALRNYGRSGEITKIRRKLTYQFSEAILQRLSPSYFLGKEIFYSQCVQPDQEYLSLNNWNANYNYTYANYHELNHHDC
# In short: as §1
# ELF4 = ELF4 (Homo sapiens, UniProt Q99607 1-663); conditions: protein: recombinant; tags: N-terminal GST; dsDNA, one strand shown
# In short: as §1
# ELK4 = biological target: T9, ELK4 (Homo sapiens, UniProt P28324-2 1-405); conditions: protein: recombinant; tags: N-terminal GST; dsDNA, one strand shown
# T9 sequence: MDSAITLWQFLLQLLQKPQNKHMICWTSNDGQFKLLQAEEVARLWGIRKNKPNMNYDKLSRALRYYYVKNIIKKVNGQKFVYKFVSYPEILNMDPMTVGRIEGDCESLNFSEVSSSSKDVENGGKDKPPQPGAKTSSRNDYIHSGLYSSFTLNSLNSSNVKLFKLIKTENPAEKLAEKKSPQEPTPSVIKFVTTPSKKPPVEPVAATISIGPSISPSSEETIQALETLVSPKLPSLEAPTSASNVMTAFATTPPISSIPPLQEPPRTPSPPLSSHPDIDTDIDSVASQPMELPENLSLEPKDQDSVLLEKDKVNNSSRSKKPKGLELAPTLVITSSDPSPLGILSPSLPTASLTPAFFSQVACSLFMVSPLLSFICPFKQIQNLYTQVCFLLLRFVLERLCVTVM
# In short: as §1
# ETV2 = biological target: T10, ETV2 (Homo sapiens, UniProt O00321 1-342); conditions: protein: recombinant; tags: N-terminal GST; dsDNA, one strand shown
# T10 sequence: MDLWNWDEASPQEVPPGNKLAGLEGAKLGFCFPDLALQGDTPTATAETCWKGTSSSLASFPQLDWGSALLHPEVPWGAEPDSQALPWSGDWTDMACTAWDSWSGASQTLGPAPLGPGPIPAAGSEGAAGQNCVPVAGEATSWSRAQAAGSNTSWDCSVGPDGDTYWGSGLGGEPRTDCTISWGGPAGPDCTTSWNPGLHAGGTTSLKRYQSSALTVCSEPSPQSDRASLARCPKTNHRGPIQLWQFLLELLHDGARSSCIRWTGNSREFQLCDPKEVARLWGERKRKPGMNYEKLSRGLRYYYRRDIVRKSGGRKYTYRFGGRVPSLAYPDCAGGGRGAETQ
# In short: as §1
# ELF3 = biological target: T11, ELF3 (Homo sapiens, UniProt P78545 1-371); conditions: protein: recombinant; tags: N-terminal GST; dsDNA, one strand shown
# T11 sequence: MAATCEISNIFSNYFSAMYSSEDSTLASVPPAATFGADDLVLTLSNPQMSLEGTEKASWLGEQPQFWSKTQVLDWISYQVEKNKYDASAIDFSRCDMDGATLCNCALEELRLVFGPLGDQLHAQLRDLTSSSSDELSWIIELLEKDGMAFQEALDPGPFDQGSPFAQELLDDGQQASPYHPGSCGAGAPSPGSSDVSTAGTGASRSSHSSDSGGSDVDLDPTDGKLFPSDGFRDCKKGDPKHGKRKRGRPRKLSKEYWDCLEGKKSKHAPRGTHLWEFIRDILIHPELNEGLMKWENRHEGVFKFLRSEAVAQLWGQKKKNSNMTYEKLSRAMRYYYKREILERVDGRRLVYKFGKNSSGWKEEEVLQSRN
# In short: as §1
# ETV1 = ETV1 (Homo sapiens, UniProt P50549 1-477); conditions: protein: recombinant; tags: N-terminal GST; dsDNA, one strand shown
# In short: as §1
# ETV1, sequence (P50549 whole entry): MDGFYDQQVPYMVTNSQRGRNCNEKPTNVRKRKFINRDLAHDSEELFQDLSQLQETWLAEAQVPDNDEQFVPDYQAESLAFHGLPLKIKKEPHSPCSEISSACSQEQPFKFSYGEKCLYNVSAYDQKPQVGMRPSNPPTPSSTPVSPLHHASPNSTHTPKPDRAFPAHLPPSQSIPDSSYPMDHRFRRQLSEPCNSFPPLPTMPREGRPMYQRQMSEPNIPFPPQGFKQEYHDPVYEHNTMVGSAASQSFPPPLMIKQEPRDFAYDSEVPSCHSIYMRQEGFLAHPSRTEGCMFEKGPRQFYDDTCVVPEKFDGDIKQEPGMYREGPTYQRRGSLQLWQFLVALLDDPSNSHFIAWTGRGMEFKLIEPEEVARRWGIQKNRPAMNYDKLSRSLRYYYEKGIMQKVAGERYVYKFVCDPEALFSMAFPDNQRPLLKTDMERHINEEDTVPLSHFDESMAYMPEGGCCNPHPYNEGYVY
# SPIB, sequence (Q01892 whole entry): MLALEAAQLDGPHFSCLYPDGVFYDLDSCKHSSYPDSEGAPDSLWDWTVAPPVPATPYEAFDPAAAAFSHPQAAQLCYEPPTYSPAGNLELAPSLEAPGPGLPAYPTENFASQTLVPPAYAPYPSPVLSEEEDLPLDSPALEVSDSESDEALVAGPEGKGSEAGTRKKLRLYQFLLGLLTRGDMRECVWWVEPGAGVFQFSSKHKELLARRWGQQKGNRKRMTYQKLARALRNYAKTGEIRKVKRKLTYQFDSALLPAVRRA
# ELF1, sequence (P32519 whole entry): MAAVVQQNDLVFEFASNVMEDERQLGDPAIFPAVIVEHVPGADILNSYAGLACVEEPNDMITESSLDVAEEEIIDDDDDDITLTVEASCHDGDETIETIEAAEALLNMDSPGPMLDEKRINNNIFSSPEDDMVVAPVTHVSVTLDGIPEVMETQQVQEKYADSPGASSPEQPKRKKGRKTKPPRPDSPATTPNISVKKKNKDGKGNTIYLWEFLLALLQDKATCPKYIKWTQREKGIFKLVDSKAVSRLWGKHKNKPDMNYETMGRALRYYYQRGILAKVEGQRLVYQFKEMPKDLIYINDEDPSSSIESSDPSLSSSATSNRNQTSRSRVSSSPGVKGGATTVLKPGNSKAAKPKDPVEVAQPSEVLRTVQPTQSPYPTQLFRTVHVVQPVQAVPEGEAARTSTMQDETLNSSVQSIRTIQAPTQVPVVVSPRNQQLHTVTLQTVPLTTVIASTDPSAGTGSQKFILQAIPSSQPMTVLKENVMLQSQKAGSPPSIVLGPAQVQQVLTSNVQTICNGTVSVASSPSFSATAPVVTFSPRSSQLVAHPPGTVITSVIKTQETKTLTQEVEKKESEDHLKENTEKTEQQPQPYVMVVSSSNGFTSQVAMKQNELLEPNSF
# ETV5, sequence (P41161 whole entry): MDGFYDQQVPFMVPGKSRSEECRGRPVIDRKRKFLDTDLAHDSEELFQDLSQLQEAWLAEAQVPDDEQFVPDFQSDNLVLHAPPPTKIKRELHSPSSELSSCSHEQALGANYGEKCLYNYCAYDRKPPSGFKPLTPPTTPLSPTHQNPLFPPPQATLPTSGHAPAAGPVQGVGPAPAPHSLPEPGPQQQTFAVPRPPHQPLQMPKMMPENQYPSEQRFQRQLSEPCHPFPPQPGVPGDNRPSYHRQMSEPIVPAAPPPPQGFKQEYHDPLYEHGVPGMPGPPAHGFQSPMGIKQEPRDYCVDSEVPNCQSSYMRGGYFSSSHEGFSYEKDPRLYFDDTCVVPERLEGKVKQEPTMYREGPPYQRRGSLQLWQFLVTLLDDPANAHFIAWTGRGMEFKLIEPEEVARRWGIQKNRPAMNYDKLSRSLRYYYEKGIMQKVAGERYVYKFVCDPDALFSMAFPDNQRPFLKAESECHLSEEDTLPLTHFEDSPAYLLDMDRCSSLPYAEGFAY
# HSF1, sequence (Q00613 whole entry): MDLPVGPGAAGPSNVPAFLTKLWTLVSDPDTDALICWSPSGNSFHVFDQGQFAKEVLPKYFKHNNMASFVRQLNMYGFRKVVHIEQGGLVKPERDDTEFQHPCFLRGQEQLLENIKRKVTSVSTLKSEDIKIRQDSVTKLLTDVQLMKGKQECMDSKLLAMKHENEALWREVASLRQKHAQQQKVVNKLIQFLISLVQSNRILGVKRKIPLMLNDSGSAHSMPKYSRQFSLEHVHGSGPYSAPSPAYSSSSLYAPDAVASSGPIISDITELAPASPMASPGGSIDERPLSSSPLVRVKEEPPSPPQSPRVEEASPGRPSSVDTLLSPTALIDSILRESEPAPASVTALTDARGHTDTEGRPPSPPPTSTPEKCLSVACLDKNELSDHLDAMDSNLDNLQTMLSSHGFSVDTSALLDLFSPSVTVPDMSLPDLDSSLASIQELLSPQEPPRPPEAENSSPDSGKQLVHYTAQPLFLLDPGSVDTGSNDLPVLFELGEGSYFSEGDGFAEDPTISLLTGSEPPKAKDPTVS
# ELF4, sequence (Q99607 whole entry): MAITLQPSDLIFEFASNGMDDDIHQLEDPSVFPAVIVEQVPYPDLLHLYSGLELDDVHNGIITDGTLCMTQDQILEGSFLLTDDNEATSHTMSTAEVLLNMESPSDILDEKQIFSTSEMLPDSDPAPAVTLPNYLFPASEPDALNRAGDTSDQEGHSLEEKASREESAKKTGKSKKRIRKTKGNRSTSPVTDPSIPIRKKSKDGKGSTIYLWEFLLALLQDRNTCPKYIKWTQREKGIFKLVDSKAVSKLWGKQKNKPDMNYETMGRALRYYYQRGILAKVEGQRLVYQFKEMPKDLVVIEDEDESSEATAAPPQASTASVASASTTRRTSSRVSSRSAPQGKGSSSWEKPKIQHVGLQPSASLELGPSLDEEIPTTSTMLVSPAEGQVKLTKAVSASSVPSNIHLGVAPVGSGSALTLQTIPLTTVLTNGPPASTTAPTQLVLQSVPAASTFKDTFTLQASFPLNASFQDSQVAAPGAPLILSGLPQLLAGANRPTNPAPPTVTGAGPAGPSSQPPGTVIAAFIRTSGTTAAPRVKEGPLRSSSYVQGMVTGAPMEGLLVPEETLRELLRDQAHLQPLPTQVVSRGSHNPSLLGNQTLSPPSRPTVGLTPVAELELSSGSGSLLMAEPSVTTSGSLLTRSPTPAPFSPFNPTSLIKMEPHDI
sequence,measurement,setting,value
ACATAC,binding signal,FLI1,"1.18 fold enrichment (6-mer frequency, TF over GST control)"
same,binding signal,ELK1,"1.14 fold enrichment (6-mer frequency, TF over GST control)"
same,binding signal,GABPA,"1.19 fold enrichment (6-mer frequency, TF over GST control)"
same,binding signal,ERG,"1.19 fold enrichment (6-mer frequency, TF over GST control)"
same,binding signal,ELF1,"1.17 fold enrichment (6-mer frequency, TF over GST control)"
same,binding signal,EHF,"1.14 fold enrichment (6-mer frequency, TF over GST control)"
same,binding signal,SPI1,"1.16 fold enrichment (6-mer frequency, TF over GST control)"
same,binding signal,SPIB,"1.09 fold enrichment (6-mer frequency, TF over GST control)"
same,binding signal,ELK3,"1.17 fold enrichment (6-mer frequency, TF over GST control)"
same,binding signal,FEV,"1.13 fold enrichment (6-mer frequency, TF over GST control)"
same,binding signal,ETV5,"1.17 fold enrichment (6-mer frequency, TF over GST control)"
same,binding signal,HSF1,"1.07 fold enrichment (6-mer frequency, TF over GST control)"
same,binding signal,SPIC,"1.11 fold enrichment (6-mer frequency, TF over GST control)"
same,binding signal,ELF4,"1.21 fold enrichment (6-mer frequency, TF over GST control)"
same,binding signal,ELK4,"1.01 fold enrichment (6-mer frequency, TF over GST control)"
same,binding signal,ETV2,"1.32 fold enrichment (6-mer frequency, TF over GST control)"
same,binding signal,ELF3,"1.25 fold enrichment (6-mer frequency, TF over GST control)"
same,binding signal,ETV1,"1.15 fold enrichment (6-mer frequency, TF over GST control)"
